In PubChem BioAssay AID1159580 (chemical genetic matrix, 2015):
In all, about 5,500 compounds went through this assay and about 2,000 (36%) were called active. Inconclusive results (about 18%) are left out. Cut-off read from the data, not from the text of the source: active = normalized growth mostly below about 0.91 (no sharp cut-off); inconclusive = no clear call, values can overlap the other calls; inactive = mostly above about 0.92. Some of the results follow.

Experiment: chemical genetic growth profiling, strain panel (AID 1159580);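 note: tested at 20 µM; growth read once vehicle control cultures reached saturation at 30 °C; 1 = growth at the plate median or of vehicle wells; lower values mean less growth of the strain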
Conditions: S. cerevisiae deletion strains, growth OD
[1] = locus YDL101C, strain DUN1, hits give low values
[2] = locus YHR030C, strain SLT2, hits give low values
[3] = locus YAL013W, strain DEP1, hits give low values
[4] = locus YBR229C, strain ROT2, hits give low values
[5] = locus YDR150W, strain NUM1, hits give low values
[6] = locus YEL061C, strain CIN8, hits give low values
[7] = locus YGR078C, strain PAC10, hits give low values
[8] = locus YHR087W, strain rtc3, hits give low values
[9] = locus YJL187C, strain SWE1, hits give low values
[10] = locus YJR043C, strain POL32, hits give low values
[11] = locus YJR075W, strain HOC1, hits give low values
[12] = locus YLR039C, strain RIC1, hits give low values
[13] = locus YLR058C, strain SHM2 (second series), hits give low values
[14] = locus YLR085C, strain ARP6, hits give low values
[15] = locus YLR262C, strain YPT6, hits give low values
[16] = locus YML094W, strain GIM5, hits give low values
[17] = locus YMR219W, strain ESC1, hits give low values
[18] = locus YMR263W, strain SAP30, hits give low values
[19] = locus YNL153C, strain GIM3, hits give low values
[20] = locus YNL298W, strain CLA4 (second series), hits give low values
[21] = locus YNL322C, strain KRE1, hits give low values
[22] = locus YNR030W, strain Alg12, hits give low values
[23] = locus YOL006C, strain TOP1, hits give low values
[24] = locus YPL055C, strain LGE1, hits give low values
[25] = locus YPL241C, strain CIN2, hits give low values
[26] = locus YPR135W, strain CTF4, hits give low values

Measured: normalized growth

Cc1csc2ncnc(N/N=C\c3ccccc3Cl)c12
inactive: locus YAR019C, strain CDC15, hits give low values 0.959 | locus YBL105C, strain PKC1, hits give low values 0.96 | locus YBR135W, strain CKS1, hits give low values 0.968 | locus YBR136W, strain MEC1, hits give low values 0.962 | locus YBR160W, strain CDC28, hits give low values 0.954 | locus YDL017W, strain CDC7, hits give low values 0.97 | locus YDL028C, strain MPS1, hits give low values 0.968 | [1] 0.967 | locus YDL108W, strain KIN28, hits give low values 0.962 | locus YDL132W, strain cdc53, hits give low values 0.958 | locus YDL214C, strain PRR2, hits give low values 0.961 | locus YDR052C, strain DBF4, hits give low values 0.977 | locus YDR054C, strain cdc34, hits give low values 0.952 | locus YDR226W, strain ADK1, hits give low values 0.969 | locus YDR477W, strain SNF1, hits give low values 0.958 | locus YER123W, strain YCK3, hits give low values 0.931 | locus YER133W, strain GLC7, hits give low values 0.967 | locus YFL009W, strain cdc4, hits give low values 0.958 | locus YFL029C, strain CAK1, hits give low values 0.956 | locus YFR003C, strain YPI1, hits give low values 0.96 | locus YFR019W, strain FAB1, hits give low values 0.979 | locus YFR028C, strain CDC14, hits give low values 0.955 | locus YGR040W, strain KSS1, hits give low values 0.942 | locus YGR052W, strain FMP48, hits give low values 1.03 | locus YGR092W, strain DBF2, hits give low values 0.917 | [2] 1.01 | locus YHR079C, strain IRE1, hits give low values 0.997 | locus YHR082C, strain KSP1, hits give low values 1.05 | locus YHR205W, strain SCH9, hits give low values 0.968 | locus YIL147C, strain SLN1, hits give low values 0.968 | locus YJL095W, strain BCK1, hits give low values 0.994 | locus YJL128C, strain PBS2, hits give low values 0.946 | locus YJL157C, strain FAR1, hits give low values 0.947 | locus YJR016C, strain ILV3, hits give low values 0.956 | locus YJR066W, strain TOR1 (second series), hits give low values 0.918 | locus YJR066W, strain TOR1, hits give low values 1.05 | locus YKL048C, strain ELM1, hits give low values 0.976 | locus YKL067W, strain YNK1, hits give low values 0.947 | locus YKL101W, strain HSL1, hits give low values 0.951 | locus YKL193C, strain SDS22, hits give low values 0.957 | locus YKL203C, strain TOR2, hits give low values 1 | locus YLR113W, strain HOG1, hits give low values 0.882 | locus YLR133W, strain CKI1, hits give low values 0.951 | locus YLR403W, strain SFP1, hits give low values 0.931 | locus YML070W, strain DAK1, hits give low values 0.935 | locus YMR001C, strain CDC5, hits give low values 0.957 | locus YMR205C, strain PFK2 (second series), hits give low values 0.973 | locus YMR277W, strain FCP1, hits give low values 0.966 | locus YNL006W, strain LST8, hits give low values 0.973 | locus YNL020C, strain ARK1, hits give low values 0.958 | locus YNL161W, strain CBK1, hits give low values 0.956 | locus YNL183C, strain NPR1, hits give low values 1.02 | locus YNL207W, strain RIO2, hits give low values 0.965 | locus YNL222W, strain SSU72, hits give low values 0.961 | locus YNL307C, strain MCK1 (second series), hits give low values 0.962 | locus YOL078W, strain AVO1, hits give low values 0.957 | locus YOL136C, strain PFK27, hits give low values 0.942 | locus YOR061W, strain CKA2, hits give low values 0.973 | locus YOR119C, strain RIO1, hits give low values 1.01 | locus YOR231W, strain MKK1, hits give low values 0.927 | locus YOR329C, strain SCD5, hits give low values 0.96 | locus YPL031C, strain PHO85, hits give low values 0.959 | locus YPL153C, strain RAD53, hits give low values 0.944 | locus YPL204W, strain HRR25, hits give low values 0.936 | locus YPL209C, strain IPL1, hits give low values 0.949 | locus YPL256C, strain CLN2, hits give low values 0.901 | locus YPR025C, strain CCL1, hits give low values 0.968 | locus YPR106W, strain ISR1, hits give low values 0.955 | locus YPR111W, strain DBF20, hits give low values 0.943 | strain NNK1, hits give low values 0.959 | strain TSCII, hits give low values 0.957

O=C(N/N=C\c1ccccc1Cl)c1cccnc1
inactive: [3] 1.02 | [4] 1 | [1] 0.971 | locus YDL134C, strain PPH21, hits give low values 1.01 | [5] 0.932 | [6] 1.03 | [7] 1 | locus YGR229C, strain SMI1, hits give low values 1.01 | [2] 0.987 | [8] 1.01 | [9] 0.996 | [10] 0.995 | [11] 0.99 | locus YKL190W, strain CNB1, hits give low values 1.01 | [12] 1.03 | [13] 1.01 | [14] 0.97 | [15] 1.01 | [16] 1 | [17] 1 | [18] 0.945 | [19] 1 | [20] 1 | [21] 1 | [22] 1.01 | [23] 1.03 | [24] 0.886 | [25] 0.996 | [26] 1

O=C(N/N=C\c1ccccc1Cl)N/N=C\c1ccccc1Cl
inactive: [4] 0.989 | locus YCL061C, strain MRC1, hits give low values 1 | [1] 0.992 | [5] 0.88 | [7] 1 | [8] 0.989 | [9] 0.987 | [10] 0.945 | [11] 0.988 | [13] 1 | [15] 0.871 | [17] 1 | locus YNL128W, strain TEP1, hits give low values 0.976 | [19] 0.996 | [21] 0.977 | [23] 0.769
active: [3] 0.898 | [6] 0.834 | [2] 0.363 | [12] 0.753 | [14] 0.458 | [16] 0.773 | [18] 0.909 | [20] 0.588 | [22] 0.69 | [24] 0.765 | [25] 0.707 | [26] 0.553
